Experimental data as given in PubChem BioAssay (EPA / NIEHS).
Inconclusive results are not listed. Calls of active or inactive are those of the source. How the source made its calls: active means hit-call score of the fitted dose curve at least 0.9, where 1 is the maximum; inconclusive means response in the unintended direction; inactive means score below 0.9.

Each compound was assayed against human Vitamin D Receptor (VDR), VDR (gene 7421) (UniProt P11473) (assay: ATG_VDR_TRANS: Attagene TRANS-FACTORIAL HepG2 Assay for human Vitamin D Receptor (VDR) (AID 2283022)).
In short: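 Steps: transfect HepG2 with GAL4-UAS-driven reporter constructs; dose compounds 24 h; isolate RNA, reverse-transcribe, PCR-amplify with 6-FAM-labelled primer extension and HpaI digestion; quantify fragments by capillary electrophoresis relative to DMSO.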

Sequence of human Vitamin D Receptor (VDR), VDR (gene 7421) (P11473 whole entry, looked up, the tested form may be a part): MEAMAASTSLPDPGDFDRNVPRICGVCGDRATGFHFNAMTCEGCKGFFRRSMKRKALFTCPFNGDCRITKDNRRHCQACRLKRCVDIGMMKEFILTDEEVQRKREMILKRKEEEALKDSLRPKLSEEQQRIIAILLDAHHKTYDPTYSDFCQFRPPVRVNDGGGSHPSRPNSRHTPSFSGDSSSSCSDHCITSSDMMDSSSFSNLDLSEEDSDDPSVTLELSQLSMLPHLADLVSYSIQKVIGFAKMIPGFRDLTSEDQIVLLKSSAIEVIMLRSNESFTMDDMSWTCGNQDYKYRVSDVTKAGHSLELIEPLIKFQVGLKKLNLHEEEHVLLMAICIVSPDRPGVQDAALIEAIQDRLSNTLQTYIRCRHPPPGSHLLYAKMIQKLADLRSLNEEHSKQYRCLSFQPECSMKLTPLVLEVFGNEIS

outcome, inactive:
NNC(=O)c1cccc(C(=O)NN)c1
CC(C)C1=CC2=CC[C@@H]3[C@](C)(CCC[C@@]3(C)C(=O)O)[C@H]2CC1
CC(C)c1ccc2cc(C(C)C)ccc2c1
CC(C)CC(O)Cc1ccccc1 (stereo not drawn)
CCOC(=O)N1CCC(=C2c3ccc(Cl)cc3CCc3cccnc32)CC1
CC(C)=CCCC(C)C=O (stereo not drawn)
CC(CC=O)CCCC(C)(C)O (stereo not drawn)
CCC(=O)Oc1ccc(/C(CC)=C(\CC)c2ccc(OC(=O)CC)cc2)cc1
COC(=O)/C=C/C(C)=C\C=C\C(C)=C\C=C\C=C(C)\C=C\C=C(C)\C=C\C(=O)O
CCCNC(=O)NS(=O)(=O)c1ccc(Cl)cc1
C1=Cc2ccccc2C1
O=C(O)c1ccccc1Nc1cccc(C(F)(F)F)c1
COc1c2ccoc2cc2oc(=O)ccc12
O=C1c2cccc(O)c2C(=O)c2c(O)cc(CO)cc21
O=[N+]([O-])C1(Br)COCOC1
Cc1cc(=O)n(-c2ccccc2)n1C
C=C(C)c1cccc(C(C)(C)N=C=O)c1
COc1ccc(C(Cl)=C(c2ccc(OC)cc2)c2ccc(OC)cc2)cc1
C=CC(C)(CCC=C(C)C)OC(=O)CC(C)C (stereo not drawn)
O=C1CCC(=O)N1Cl
O=C(c1ccccc1)C1CCC1
C=C[Si](C)(C)O[Si](C)(C)C=C
Cc1ccc([N+](=O)[O-])cc1S(=O)(=O)O
CC(C)(C)C(=O)CCc1ccc(Cl)cc1
CCOC(=O)Cc1cccc2ccccc12
C1=CCCC1
CC(C)c1ccc2c(c1)CC[C@H]1[C@](C)(CN)CCC[C@]21C
O=C(/C=C/C=C/c1ccc2c(c1)OCO2)N1CCCCC1
N#CCc1ccc(Cl)cc1Cl
COCCOCCOCCOCCOC
CC(=O)OCc1ccco1
C=CC(=O)OCCOC(=O)C=C
C=CC(=O)OCCOC1C2CCC1C1CC=CC12 (stereo not drawn)
